Laboratory results: PubChem BioAssay (NCI)
About 83,000 compounds went through this panel and 20% of them were active in at least one assay; those are over-represented in the sample as a whole.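 The endpoint reported here, percent growth, reads 100 for growth as untreated, 0 for no net growth and -100 for all cells dead.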 A number with no mark means an inactive call. Active and inactive are the calls of the source. Rule for the calls: active = growth percent below 10; inactive = the rest.

How the values were obtained:
Assay in all cases: NCI-60 one-dose screen, 48 h (100 = growth as untreated, 0 = no growth, -100 = all killed)
Conditions in all cases: 10 µM unless noted
[1] = system: DU-145 prostate
[2] = system: K-562 leukemia
[3] = system: MALME-3M melanoma
[4] = system: MDA-MB-231 breast
[5] = system: RXF 393 renal
[6] = system: SF-268 CNS
[7] = system: SF-295 CNS
[8] = system: SF-539 CNS
[9] = system: UACC-257 melanoma
[10] = system: M14 melanoma

Nc1nc(N)c(C=Nc2ccc(Br)cc2)c(Nc2ccc(Br)cc2)n1
growth [1]: 107% | growth [2]: 92.2% | growth [3]: 119% | growth [4]: 86.1% | growth [5]: 78.9% | growth [6]: 81% | growth [7]: 83.5% | growth [8]: 101% | growth [9]: 83.1% | growth [10]: 97.2%

CC(C)NCC(O)COc1ccc(CCOCC2CC2)cc1 (stereo not given)
growth [1]: 111% | growth [2]: 97.6% | growth [3]: 103% | growth [4]: 99.6% | growth [5]: 97.1% | growth [6]: 108% | growth [7]: 108% | growth [8]: 107% | growth [9]: 108% | growth [10]: 96.6%

CCCCCCCC/C=C\CCCCCCCCOc1cccc(CC(=O)NCC[N+]2(C)CCCCC2)c1
growth [1]: 84.5% | growth [2]: 46.2% | growth [3]: 79.1% | growth [4]: 71.2% | growth [5]: -2.16% (active) | growth [6]: 61.6% | growth [7]: 87.5% | growth [8]: 99.1% | growth [9]: 98.5% | growth [10]: 84.4%

CC(=O)OC[C@]1(C)C=C2C(=O)[C@](C)(O)C3(CC3)C(C)=C2[C@H]1OC(C)=O
growth [1]: 16.7% | growth [2]: 93.1% | growth [3]: 111% | growth [4]: 93.2% | growth [5]: 3.69% (active) | growth [6]: 69.4% | growth [7]: 83% | growth [8]: 95.2% | growth [9]: 106% | growth [10]: 88.2%

O=c1onc(-c2ccccc2)c2ccccc12
growth [1]: 113% | growth [2]: 105% | growth [3]: 121% | growth [4]: 97% | growth [5]: 90.5% | growth [6]: 113% | growth [7]: 101% | growth [8]: 122% | growth [9]: 120% | growth [10]: 118%

FC(F)(F)c1cc(CNc2nc(Cl)ncc2Br)cc(C(F)(F)F)c1
growth [1]: 98.9% | growth [2]: 50.2% | growth [3]: 91.1% | growth [4]: 89% | growth [5]: 92.6% | growth [6]: 93.4% | growth [7]: 88.4% | growth [8]: 85% | growth [9]: 80.8% | growth [10]: 93.9%

Cn1c2c(cc(S(=O)(=O)c3ccccc3)c1=O)CCc1c-2cnn1-c1cccc(Cl)c1
growth [1]: 135% | growth [2]: 73.3% | growth [3]: 87.4% | growth [4]: 98.3% | growth [5]: 93.4% | growth [6]: 106% | growth [7]: 80.3% | growth [8]: 83.1% | growth [9]: 79.7% | growth [10]: 98%

O=C1/C(=C/c2ccc([N+](=O)[O-])cc2)Oc2ccc(O)cc21
growth [1]: 103% | growth [2]: 41.7% | growth [3]: 91.8% | growth [4]: 89% | growth [5]: 92.6% | growth [6]: 89.9% | growth [7]: 68.2% | growth [8]: 86.4% | growth [9]: 67.3% | growth [10]: 97.8%

O=[N+]([O-])c1cc2c(cc1Br)-c1ccccc1C2
growth [1]: 113% | growth [2]: 95.6% | growth [3]: 110% | growth [4]: 90.8% | growth [5]: 99.5% | growth [6]: 98.1% | growth [7]: 93.4% | growth [8]: 101% | growth [9]: 98.8% | growth [10]: 78.7%

CCCCCCCC/C=C\CCCCCCCCOc1cccc(CC(=O)NCC[N+]2(C)CCCC2)c1
growth [1]: 92.7% | growth [2]: 60.2% | growth [3]: 88.9% | growth [4]: 81.6% | growth [5]: 13% | growth [6]: 65.5% | growth [7]: 96.4% | growth [8]: 98.8% | growth [9]: 98.9% | growth [10]: 89.2%

O=c1c2cc(F)ccc2oc2c(NCCNCCO)nc3ccccc3c12
growth [1]: 35.8% | growth [2]: -36.9% (active) | growth [3]: 56.4% | growth [4]: 40.4% | growth [5]: 34.3% | growth [6]: 47.5% | growth [7]: 63.6% | growth [8]: 46.3% | growth [9]: 92% | growth [10]: 60.1%

O=C(O)CCN1CCN(c2cccc(Cl)c2)CC1
growth [1]: 118% | growth [2]: 99.8% | growth [3]: 107% | growth [4]: 116% | growth [5]: 105% | growth [6]: 117% | growth [7]: 87.4% | growth [8]: 89.1% | growth [9]: 94.6% | growth [10]: 109%

COc1ccccc1/C=C/C(=O)/C=C/c1ccccc1O
growth [1]: -31.2% (active) | growth [2]: -6.29% (active) | growth [3]: -3.21% (active) | growth [4]: 4.57% (active) | growth [5]: -75.8% (active) | growth [6]: 1.68% (active) | growth [7]: -37.4% (active) | growth [8]: -63% (active) | growth [9]: 69.7% | growth [10]: -31% (active)

COc1ccc(/C=N\N2CCOCC2)cc1OC1CCCC1
growth [1]: 102% | growth [2]: 108% | growth [3]: 127% | growth [4]: 110% | growth [5]: 113% | growth [6]: 94.8% | growth [7]: 98.1% | growth [8]: 94.9% | growth [9]: 102% | growth [10]: 92.7%

COc1ccc(OC)c2ncccc12
growth [1]: 112% | growth [2]: 96% | growth [3]: 89.7% | growth [4]: 109% | growth [5]: 107% | growth [6]: 102% | growth [7]: 95% | growth [8]: 102% | growth [9]: 110% | growth [10]: 93.5%

Fc1c[c-]c(-c2ccccn2)c(F)c1.Fc1c[c-]c(-c2ccccn2)c(F)c1.[Cl][Pt+].[Cl][Pt+].c1ccc([PH+](C[PH+](c2ccccc2)c2ccccc2)c2ccccc2)cc1
growth [1]: 22.8% | growth [2]: 10.2% | growth [3]: -41.2% (active) | growth [4]: -15.4% (active) | growth [5]: 34% | growth [6]: 21.9% | growth [7]: 17.3% | growth [8]: 29.5% | growth [9]: -0.265% (active) | growth [10]: 22.7%

Cc1ccc(-c2c3c(N)c4c(nc3nc3c2c(C)nn3-c2ccccc2)CCCC4)cc1
growth [1]: 105% | growth [2]: 36.6% | growth [3]: 107% | growth [4]: 97.1% | growth [5]: 97% | growth [6]: 108% | growth [7]: 100% | growth [8]: 103% | growth [9]: 92.2% | growth [10]: 110%

COc1ccc(C2=NOC(CC(=O)N(CCO)CCO)C2)cc1OC1CCCC1 (stereo not given)
growth [1]: 105% | growth [2]: 121% | growth [3]: 111% | growth [4]: 103% | growth [5]: 102% | growth [6]: 97% | growth [7]: 97.1% | growth [8]: 104% | growth [9]: 102% | growth [10]: 92.2%

CCN(C(=O)c1ccc2c3c(cccc13)C=C2)c1ccccc1
growth [1]: 113% | growth [2]: 82.7% | growth [3]: 90.1% | growth [4]: 103% | growth [5]: 102% | growth [6]: 107% | growth [7]: 93.6% | growth [8]: 97.4% | growth [9]: 97% | growth [10]: 94.5%

COc1ncnc2c1ncn2C/C(Br)=C(\Br)CCl
growth [1]: 36.8% | growth [2]: 7.96% (active) | growth [3]: -6.59% (active) | growth [4]: 41.8% | growth [5]: 70.1% | growth [6]: 11.6% | growth [7]: 97.2% | growth [8]: 11.8% | growth [9]: -40.5% (active) | growth [10]: -24.6% (active)

C=CC(=O)N1CC2(CC(n3nc(-c4ccc(Oc5ccccc5)cc4)c4c(N)ncnc43)C2)C1
growth [1]: 11% | growth [2]: 17.7% | growth [3]: 12.7% | growth [4]: 3.31% (active) | growth [5]: -19.4% (active) | growth [6]: 10.9% | growth [7]: 70.4% | growth [8]: 10.1% | growth [9]: 5.54% (active) | growth [10]: 14.8%

O=C1/C(=C/c2ccc(F)cc2)CN(Cc2cn(CCNc3ccnc4cc(Cl)ccc34)nn2)C/C1=C\c1ccc(F)cc1
growth [1]: 5.98% (active) | growth [2]: 5.23% (active) | growth [3]: -80.6% (active) | growth [4]: -39.7% (active) | growth [5]: -97.2% (active) | growth [6]: -80.2% (active) | growth [7]: -55.5% (active) | growth [8]: -78.5% (active) | growth [9]: -72.5% (active) | growth [10]: -49.7% (active)

COc1ccc(/C=N/OCC(O)CNCc2ccccc2)cc1OC1CCCC1 (stereo not given)
growth [1]: 105% | growth [2]: 78% | growth [3]: 106% | growth [4]: 101% | growth [5]: 95.5% | growth [6]: 91.7% | growth [7]: 103% | growth [8]: 98% | growth [9]: 97.2% | growth [10]: 98.4%

COc1cc(/C=C/C(=O)CC(=O)/C=C/c2cc(Br)c(OC)c(OC)c2)cc(Br)c1OC
growth [1]: 108% | growth [2]: 73.3% | growth [3]: 96.6% | growth [4]: 101% | growth [5]: 114% | growth [6]: 104% | growth [7]: 102% | growth [8]: 102% | growth [9]: 93.1% | growth [10]: 96.9%

COc1cc(C2C3=C(COC3=O)N(CCO)c3cc4c(cc32)OCO4)cc(OC)c1O (stereo not given)
growth [1]: 11.3% | growth [2]: 27.9% | growth [3]: 35.3% | growth [4]: 54% | growth [5]: 13.1% | growth [6]: 51.1% | growth [7]: 8.07% (active) | growth [8]: 12.7% | growth [9]: 14.5% | growth [10]: 9.86% (active)

COc1ccc2c(c1)c(=O)oc1c(C)c(OCC(C)=O)ccc12
growth [1]: 86.8% | growth [2]: 102% | growth [3]: 112% | growth [4]: 114% | growth [5]: 103% | growth [6]: 85.6% | growth [7]: 93.9% | growth [8]: 94.3% | growth [9]: 96.2% | growth [10]: 112%

COc1cc(/C=C/C(=O)C(=Cc2ccc(F)c(F)c2)C(=O)/C=C/c2ccc(O)c(OC)c2)ccc1O
growth [1]: 17.3% | growth [2]: 13.7% | growth [3]: 51% | growth [4]: 13.1% | growth [5]: -32.5% (active) | growth [6]: 20% | growth [7]: 53.7% | growth [8]: 26.9% | growth [9]: 47.3% | growth [10]: 2.1% (active)
